High-throughput results: PubChem BioAssay, several laboratories
Most compounds without a hit are left out; they make up all but 3.2% or so of the library.
EphB4 ephrin blk: blocks human EphB4 binding to ephrin-B2 | EphB4 LBD / TNYL-RAW-Alexa532 peptide, fluorescence polarization | inhibition, % at 7 µM | actives 0.15% (n = 97,000);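 active = inhibition above the screen-wide mean inhibition plus 3 SD, cut at about 15% in these data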
ERa coact pot: enhances coactivator binding to human estrogen receptor alpha. TR-FRET ERalpha-LBD/SRC-Cy5 coactivator binding, 2 h; 100 = basal binding, no effect. coactivator binding (% of control), % at 25.6 µM. actives 1.3% (n = 86,000); in the data active = activity above about 200%;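 also: binding measured in presence of low estradiol as agonist stimulus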
ERb coact inh: ER-beta (human) coactivator binding inhibition; Q92731; TR-FRET ER-beta LBD / SRC1-Cy5 peptide binding; receptor agonist-loaded with 1 µM estradiol; inhibition, % at 25.6 µM; actives 1.3% (n = 86,000); AID 633;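 active = compounds whose percent inhibition of the receptor-coactivator binding signal exceeds about 50% in the single-dose screen, limit read from the data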
Target sequence (Q92731 whole entry, looked up, the tested form may be a part): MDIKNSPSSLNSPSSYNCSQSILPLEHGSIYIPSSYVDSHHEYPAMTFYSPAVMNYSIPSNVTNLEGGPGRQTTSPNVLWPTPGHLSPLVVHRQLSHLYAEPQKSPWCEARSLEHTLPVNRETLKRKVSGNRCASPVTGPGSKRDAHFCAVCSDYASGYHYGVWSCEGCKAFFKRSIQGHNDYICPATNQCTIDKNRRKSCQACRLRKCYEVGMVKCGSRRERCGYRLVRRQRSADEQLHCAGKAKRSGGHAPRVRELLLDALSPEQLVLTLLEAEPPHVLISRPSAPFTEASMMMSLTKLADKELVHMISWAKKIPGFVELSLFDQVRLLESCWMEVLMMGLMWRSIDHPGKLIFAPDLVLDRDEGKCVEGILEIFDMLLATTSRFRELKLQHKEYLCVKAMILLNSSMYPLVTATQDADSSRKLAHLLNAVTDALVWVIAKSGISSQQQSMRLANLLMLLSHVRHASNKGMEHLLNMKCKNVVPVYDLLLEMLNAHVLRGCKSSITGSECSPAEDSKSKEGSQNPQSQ
ERa coact inh: ER-alpha (human) coactivator binding inhibition | TR-FRET ER-alpha LBD / SRC-1 peptide, estradiol-bound | AID 629 | P03372 | inhibition, % at 25.6 µM | actives 1.7% (n = 86,000); in the data active = inhibition above about 50%
MT1-MMP txn act: MT1-MMP promoter transcription activation | AID 750 | HT1080 MT1-MMP promoter luciferase reporter, luminescence, overnight; hits give high values | actives 0.16% (n = 86,000) | activation factor at 10 µM;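 active = activation factor of at least 2 for MT1-MMP transcription at 10 µM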
Candida biofilm: kills Candida albicans biofilms | inhibition, % at 6 µM | AID 834 | C. albicans biofilm + clotrimazole, Alamar Blue | actives 0.14% (n = 85,000);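 active = inhibition above 20%; inactive = inhibition below 20%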;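 also: preformed 24 hr biofilms exposed to compound for 48 hr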
Hits are given with their value; – = inactive; · = no result given; [ ] = another dose, or the depositor's remark.

SMILES	EphB4 ephrin blk	ERa coact pot	ERb coact inh	ERa coact inh	MT1-MMP txn act	Candida biofilm
Cc1csc2ncc(C(=O)Nc3ccccc3Cl)c(=O)n12	·	238.6[fluorescence artefact?]	64.9[fluorescence artefact?]	58.4[fluorescence artefact?]	–	–
O=C1NCC2=C1C(c1ccc(Br)cc1)Nc1ccccc1N2 (stereo not drawn)	–	·	·	·	·	·
CCNC(=O)NC(=O)COc1ccccc1C#N	·	332[fluorescence artefact?]	–	–	–	–
Cc1ccc(-n2c(SCC(N)=O)nc3c([nH]c4ccccc43)c2=O)cc1	·	–	–	–	–	–
CCC(C)NS(=O)(=O)c1ccc(NC(=O)c2c(-c3ccccc3)noc2C)cc1 (stereo not drawn)	–	–	–	–	–	–
COc1ccc(CNC(=O)c2cc3c(=O)n4ccccc4nc3n(Cc3ccco3)c2=N)cc1	–	–	57.3[fluorescence artefact?]	91.4[fluorescence artefact?]	–	–
O=C(O)CCc1cc(I)c(Oc2ccc(O)c(I)c2)c(I)c1	·	–	–	–	–	–
O=C(Oc1ccccc1)c1ccccc1OS(=O)(=O)c1ccccc1	–	·	·	·	·	·
Cc1ccc(-n2nnc3c(=O)n(Cc4cc(C)ccc4C)cnc32)cc1	–	–	–	–	–	–
COC(=O)c1ccc(C(NC(=O)OCc2ccccc2)/C(C)=C/[C@@H](C)C(=O)O)cc1 (stereo partly drawn)	·	·	·	·	–	·
COC(=O)c1[nH]c2ccc(C)cc2c1NC(=O)CN1CCCc2ccccc21	–	–	53.7	77.3[fluorescence artefact?]	–	–
O=c1oc2ccccc2cc1-c1nnc(-c2cccc(Br)c2)o1	·	–	–	76[fluorescence artefact?]	–	–
Nc1ccc(N2CCN(C(=O)c3ccco3)CC2)cc1	–	–	55[fluorescence artefact?]	85[fluorescence artefact?]	–	–
COc1ccc(NC(=O)c2ccco2)cc1NC(=O)c1ccco1	·	–	–	–	–	–
Cc1nnc(NC(=O)CSc2nnc3scc(-c4ccc(C)c(C)c4)n23)s1	–	259	–	–	–	–
Cn1nnnc1SCC(=O)Nc1nc(-c2ccccc2)c(-c2ccccc2)o1	–	391	–	–	–	–
CCS(=O)(=O)N1Cc2ccccc2CC1C(=O)N1CCN(c2cccc(C)c2C)CC1 (stereo not drawn)	–	–	51.2	80.1[fluorescence artefact?]	–	–
CC1CCN(S(=O)(=O)c2ccc(NC(=O)Cc3ccccc3)cc2)CC1	–	–	–	–	–	–
CCCCCCN(C(=O)CCCCCN1C(=O)NC(c2ccc(-c3ccccc3)cc2)C(C(=O)OCc2ccccc2)=C1C)C(C(=O)NCCCC)c1ccc(O)c(C(=O)OC)c1 (stereo not drawn)	·	·	·	·	–	·
COCCNC(=O)C(OC(=O)c1cccs1)c1ccccc1 (stereo not drawn)	–	–	–	–	–	–
COc1ccccc1CNC(=O)c1cnccn1	–	–	–	61[fluorescence artefact?]	–	–
CCOc1ccc(-c2nc(C#N)c(N3CCN(C)CC3)o2)cc1	–	–	–	–	–	–
Cc1cccc(S(=O)(=O)c2c(N)n(Cc3ccco3)c3nc4ccccc4nc23)c1	–	–	61	–	–	–
Cc1cc(C(=O)CSc2nnnn2-c2ccccc2)c(C)n1CCc1ccccc1	–	–	–	–	–	–
CC(=O)Nc1cccc(NC(=O)c2sc3ncn(CC(=O)N4CCCCC4)c(=O)c3c2C)c1	·	·	·	·	–	·
SMILES	EphB4 ephrin blk	ERa coact pot	ERb coact inh	ERa coact inh	MT1-MMP txn act	Candida biofilm
COC(=O)C1(C)C=CC2(CCCCC2)N1C(=O)c1ccccc1 (stereo not drawn)	·	·	·	·	–	·
c1ccc(-n2ncc3c(N4CCN(c5ccccn5)CC4)nc(N4CCCCC4)nc32)cc1	·	–	–	–	–	–
Cc1cc(NS(=O)(=O)c2ccc(Nc3nc(-c4sc(N)nc4C)cs3)cc2)no1	–	–	56[fluorescence artefact?]	–	–	–
Cc1cc(C)c(C(=O)CSc2nnc(-c3ccccc3Br)o2)cc1C	–	273.4[fluorescence artefact?]	–	–	–	–
O=C(CCSCCC(=O)NCc1ccco1)NCc1ccco1	–	–	57[fluorescence artefact?]	59[fluorescence artefact?]	–	–
O=C(NCCCN1CCCCCC1)c1ccc(CS(=O)(=O)Cc2ccccc2F)o1	–	636[fluorescence artefact?]	–	–	–	–
Cc1ccc(-c2cc(C(=O)NC3=NCCS3)c3cc(Br)ccc3n2)o1	–	281[fluorescence artefact?]	–	52[fluorescence artefact?]	–	–
Cc1cc(C)n(C(C[N+](=O)[O-])c2ccc(Cl)cc2)n1 (stereo not drawn)	–	·	·	·	·	·
CC1(C)Cc2c(ccc3ccccc23)/C(=C/C(=O)N2CCCCC2)N1	–	–	–	–	–	–
Cn1c(=O)c2cc(S(=O)(=O)NC(C(=O)N3CCCCCC3)c3ccccc3)ccc2n(C)c1=O (stereo not drawn)	–	–	–	–	–	–
COC(=O)CSc1nc2cc3c(cc2cc1C#N)OCO3	–	284[fluorescence artefact?]	–	–	–	·
Nc1c(C(=O)NCCN2CCOCC2)c2nc3ccccc3nc2n1-c1ccc2c(c1)OCO2	·	–	–	62.8[fluorescence artefact?]	–	–
c1ccc(OCCCN2CCCC2)cc1	–	–	–	–	–	–
CCOC(=O)c1sc(NC(=O)C2CCCO2)c(C(=O)OCC)c1C (stereo not drawn)	·	–	–	56.8	–	–
O=C(COC(=O)C1CC2C=CC1C2)NCc1ccco1 (stereo not drawn)	–	–	57	72[fluorescence artefact?]	–	–
CCn1c(CSc2nc3ccccc3[nH]2)nc2cc(C(=O)O)ccc21	–	·	·	·	·	·
O=C1Cc2ccccc2Sc2ccccc21	–	·	·	·	·	·
Cc1ccc(NC(=O)CSc2nnc(-c3ccc(S(=O)(=O)N4CCCC4)cc3)o2)cc1C	–	–	–	–	–	–
CCn1c(=O)cc(C(=O)OC)sc1=Nc1ccc(F)c(F)c1	–	–	95[fluorescence artefact?]	–	–	–
CC(C)(C)NC(=O)Cc1ccc(S(=O)(=O)N2CCCC2)s1	–	–	–	58[fluorescence artefact?]	·	–
Cc1ccc(NC(=O)CN2C(=O)S/C(=C\c3ccc(-c4cccc(C(=O)O)c4C)o3)C2=O)cc1	–	250[fluorescence artefact?]	–	–	–	–
O=S(=O)(c1cccc(C(F)(F)F)c1)N1CCC(c2cc(-c3cccc4ccccc34)n[nH]2)CC1	–	·	·	·	·	·
CN1CCN(C(=O)c2ccc(C3SCC(=O)N3Cc3ccco3)cc2)CC1 (stereo not drawn)	–	–	–	–	–	–
Cc1cc(C)c2cc(CN(CCO)C(=O)Nc3ccc(Cl)cc3)c(=O)[nH]c2c1	·	232	–	–	–	–
N#Cc1nc(-c2ccc(OCc3ccccc3)cc2)oc1NCc1cccnc1	–	–	–	–	–	–
SMILES	EphB4 ephrin blk	ERa coact pot	ERb coact inh	ERa coact inh	MT1-MMP txn act	Candida biofilm
CSc1ccc(S(=O)(=O)NCc2ccccc2)cc1	–	–	–	–	–	–
Cn1cccc1P(=O)(c1cccn1C)c1cccn1C	–	–	–	–	–	–
CC1(C)Cc2c(ccc3ccccc23)C(c2cc3ccccc3oc2=O)=N1	–	–	–	60[fluorescence artefact?]	–	–
CC1CCN(S(=O)(=O)c2ccc(NC(=O)Cn3nnc(-c4ccccc4F)n3)cc2)CC1	–	–	62[fluorescence artefact?]	86[fluorescence artefact?]	–	–
Cc1ccc(OCc2nnc(SCC(=O)Nc3sc(C)c(C)c3C#N)n2C)cc1	·	250	–	–	–	–
COc1ccc(CCn2c(C)cc(C(=O)CSc3nnnn3-c3ccccc3)c2C)cc1OC	–	–	–	65[fluorescence artefact?]	–	–
C[C@@H]1CCC[C@H](C)N1NC(=O)c1ccc(Cl)c(S(N)(=O)=O)c1	·	–	–	–	–	–
O=S(=O)(Nc1ccc(N2CCOCC2)cc1)c1cccs1	–	–	76[fluorescence artefact?]	97[fluorescence artefact?]	–	–
